# Experimental data: PubChem BioAssay (NCI)
# About 83,000 compounds went through this panel and 20% of them were active in at least one assay; those are over-represented in the sample as a whole.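 Cell lines were cultured in 96-well plates, exposed to a single compound concentration, and assessed for percent growth 48 hours later.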 Activity calls are given as the source filed them. Rule for the calls: active = growth percent below 10; inactive = the rest.
# System: MOLT-4 leukemia
# Experiment: NCI-60 one-dose screen, 48 h (100 = growth as untreated, 0 = no growth, -100 = all killed)
# Conditions: 10 µM unless noted
row,SMILES,growth
1,CCOC(=O)C1OC1(c1ccccc1)c1ccccc1 (centres undefined),105% (inactive)
2,CCN1CCN(C(=O)[C@@]2(C)CC[C@]3(C)CC[C@]4(C)C(=CC(=O)[C@@H]5[C@@]6(C)CC[C@H](OCCC#N)C(C)(C)[C@@H]6CC[C@]54C)[C@@H]3C2)CC1,62.8% (inactive)
3,O=S(=O)(NCCNc1cc(-c2cn(-c3ccccc3)nc2-c2cccc(O)c2)ccn1)c1cccc(F)c1,18.5% (inactive)
4,N#CC1=C(N)Oc2ccc3ccccc3c2C1c1ccccc1 (centres undefined),32.6% (inactive)
5,COc1ccc(-c2cc(=O)oc3ccc(Cl)cc23)cc1F,7.8% (active)

# System: SR leukemia
# Experiment: as above
# Conditions: 10 µM unless noted
row,SMILES,growth
1,COC(=O)[C@]12CC[C@@H](C)[C@H](C)[C@@H]1C1=CC[C@@H]3[C@@]4(C)C[C@@H](OC(C)=O)[C@H](O)[C@@](C)(COC(C)=O)[C@@H]4[C@H](O)C[C@@]3(C)[C@]1(C)CC2,-17.7% (active)
2,N#Cc1c(-c2ccco2)nc2c(c(-c3ccccc3)nn2-c2ccccc2)c1-c1ccc(O)cc1,19.7% (inactive)
3,CC(=O)c1c(C)[nH]c(-c2nc3ccc(N4CCN(C)CC4)cc3[nH]2)c1-c1ccc2c(c1)OCCO2,46.2% (inactive)
4,COc1ccc(C(=O)c2ccc(C)cc2)c(OC)c1OC,56.6% (inactive)
5,C[C@H]1OC(=O)/C=C/[C@@H](O)[C@@H](O)CCCCCCCC[C@@H]1O,118% (inactive)
6,COc1ccccc1-n1cnc(N)c1C(=O)c1cc(OC)c(OC)c(OC)c1,30.2% (inactive)
7,COc1ccc(/C=C(\C#N)c2cc3ccccc3n2S(C)(=O)=O)cc1,53.1% (inactive)
8,Cc1cccc2c1NC(=O)[C@@]21[C@H](C(=O)c2ccccc2)[C@]2(C(=O)Nc3ccccc32)[C@H]2CCCN21,-6.48% [100 µM] (active)
9,N=c1ccc2nc3c(cc(N)c4ccccc43)oc-2c1,-41% (active)
10,COc1cccc(-c2nn(-c3ccccc3)cc2-c2ccnc(NCCCNS(=O)(=O)c3ccc(Br)cc3)c2)c1,13.3% (inactive)
11,Cc1ccc(-c2nn(Cc3cn(-c4cc(C)nc5ccccc45)nn3)c3ncnc(N)c23)cc1,61.6% (inactive)
12,COc1ccc2c(c1)c1nc3cc(C)c(C)cc3nc1n2CCN(C)C,-8.86% (active)
13,CC(=O)n1c(/C(C#N)=C/c2ccc(N(C)C)cc2)cc2ccccc21,26.8% (inactive)
14,C[C@H]1[C@H]2C3=CC[C@@H]4[C@@]5(C)C/C(=C/c6ccco6)C(=O)C(C)(C)[C@@H]5CC[C@@]4(C)[C@]3(C)CC[C@@]2(C(=O)N2CCOCC2)CC[C@@H]1C,29.4% (inactive)
15,Fc1ccc(Nc2ccc3c(OCCCN4CCOCC4)cccc3n2)cc1F,28% (inactive)
16,COc1cccc(-c2nn(-c3ccccc3)cc2-c2ccnc(NCCNS(=O)(=O)c3ccc(C(F)(F)F)cc3)c2)c1,-16.1% (active)
17,Cn1cnc2c1c(=O)n(CCC(=O)Nc1ccc(F)cc1)c(=O)n2C,102% (inactive)
18,COCCNC1=C(Cl)C(=O)c2ccccc2C1=O,105% (inactive)
19,CCCCn1c(-c2ccc(O)cc2)cn2c3c(=O)[nH]c(=O)n(C)c3nc12,31.1% (inactive)
20,Cc1ccc(N(CC(=O)Nc2ccc(S(=O)(=O)NC3CCN(C)CC3)cc2)S(=O)(=O)c2ccc(Cl)cc2)cc1,5.99% (active)
21,CC(=O)OC[C@]12CC[C@@H](/C(C)=N/O)[C@@H]1[C@H]1CC[C@@H]3[C@@]4(C)CCCNC(C)(C)[C@@H]4CC[C@@]3(C)[C@]1(C)CC2,51.8% (inactive)
22,Clc1ccc(Cn2cc(-c3nc4ccc(Br)nc4n3Cc3ccc(Cl)cc3)c3cccnc32)cc1,61% (inactive)
23,CN1CCN(CCOc2ccc(-c3cnc4c(-c5cccc(F)c5)cnn4c3)cc2)CC1,-12.8% (active)
24,CN1CCN(c2nc(-c3csc(-c4cccs4)n3)cc3ccccc23)CC1,2.45% (active)
25,CCN(CC)CCCCCCNc1ccnc2cc(Cl)ccc12,28.2% (inactive)
26,CCCCCCCC(=O)SCC/C=C/[C@@H]1CC(=O)NCc2cccc(n2)CN(Cc2ccc(Cl)cc2)CC(=O)N[C@@H](C(C)C)C(=O)O1,8.39% (active)
27,c1cc(N2CCCC2)c2nc(-c3[nH]ncc3Nc3ncnc4[nH]ccc34)[nH]c2c1,5.49% (active)
28,COc1ccc(C2=NN(c3nc(-c4ccc(OC)cc4)c(C#N)c(=O)n3C)C(=O)CC2)cc1,87.2% (inactive)
29,Cc1ccc(S(=O)(=O)Nc2ccc(-c3cc(-c4cccc(F)c4)c(C#N)c(N)n3)cc2)cc1,8.01% (active)
